The values below come from article PMC7862700, “An all-to-all approach to the identification of sequence-specific readers for epigenetic DNA modifications on cytosine”.

Holding throughout (assay): DAPPL (digital affinity profiling via proximity ligation, sequencing); 10 mM Tris-HCl pH 7.5, 50 mM NaCl, 1 mM DTT, 4% glycerol, room temperature, 30 min; GST-TFs on glutathione beads, 16-mer random dsDNA library, 0.1% formaldehyde crosslink after washing; high values mean tight binding
One assay deals with T1, FEV (Homo sapiens, UniProt Q99581 1-238).
T1 sequence: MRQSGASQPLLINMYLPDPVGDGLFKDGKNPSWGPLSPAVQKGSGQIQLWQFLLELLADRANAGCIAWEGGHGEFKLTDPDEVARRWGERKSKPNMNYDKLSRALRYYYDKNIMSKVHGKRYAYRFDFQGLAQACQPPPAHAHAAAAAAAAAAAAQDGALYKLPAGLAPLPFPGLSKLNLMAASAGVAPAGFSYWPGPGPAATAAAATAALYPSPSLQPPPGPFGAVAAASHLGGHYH
Conditions: protein: recombinant; tags: N-terminal GST; dsDNA, one strand shown. The method, boiled down: (§1)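 Yeast served to express human transcription factors as GST fusions, which were then captured on glutathione beads and labelled with DNA barcodes. Pooled with a tag-only sample, they were incubated with 200 nmole of a 16-mer random double-stranded DNA library for 30 min at room temperature in Tris/NaCl/DTT/glycerol buffer, washed, crosslinked with 0.1% formaldehyde, ligated by proximity, amplified by PCR and sequenced. Dividing each hexamer's read frequency for a factor by its frequency for the tag-only sample gives the binding signal.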

Another assay concerns the target ETV5 (Homo sapiens, UniProt P41161 1-510). The settings on record: protein: recombinant; tags: N-terminal GST; dsDNA, one strand shown. The gist of the method:
as §1

Another assay addresses HSF1 (Homo sapiens, UniProt Q00613 1-529). The settings on record: protein: recombinant; tags: N-terminal GST; chain copies: 3; dsDNA, one strand shown. The method, boiled down:
as §1

The target of the next assay is T2, SPIC (Homo sapiens, UniProt Q8N5J4 1-248).
T2 sequence: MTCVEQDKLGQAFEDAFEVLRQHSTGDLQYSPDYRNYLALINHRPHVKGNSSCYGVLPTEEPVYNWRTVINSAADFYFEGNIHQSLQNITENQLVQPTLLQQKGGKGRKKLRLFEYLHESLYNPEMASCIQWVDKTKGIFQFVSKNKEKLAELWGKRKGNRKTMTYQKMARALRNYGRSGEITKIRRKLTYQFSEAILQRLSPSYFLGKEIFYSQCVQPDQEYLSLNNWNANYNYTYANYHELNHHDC
Conditions: protein: recombinant; tags: N-terminal GST; dsDNA, one strand shown. The method, boiled down:
as §1

A further assay addresses ELF4 (Homo sapiens, UniProt Q99607 1-663). Conditions: protein: recombinant; tags: N-terminal GST; dsDNA, one strand shown. The gist of the method: as §1
For a further assay, the target named is T3, ELK4 (Homo sapiens, UniProt P28324-2 1-405).
T3 sequence: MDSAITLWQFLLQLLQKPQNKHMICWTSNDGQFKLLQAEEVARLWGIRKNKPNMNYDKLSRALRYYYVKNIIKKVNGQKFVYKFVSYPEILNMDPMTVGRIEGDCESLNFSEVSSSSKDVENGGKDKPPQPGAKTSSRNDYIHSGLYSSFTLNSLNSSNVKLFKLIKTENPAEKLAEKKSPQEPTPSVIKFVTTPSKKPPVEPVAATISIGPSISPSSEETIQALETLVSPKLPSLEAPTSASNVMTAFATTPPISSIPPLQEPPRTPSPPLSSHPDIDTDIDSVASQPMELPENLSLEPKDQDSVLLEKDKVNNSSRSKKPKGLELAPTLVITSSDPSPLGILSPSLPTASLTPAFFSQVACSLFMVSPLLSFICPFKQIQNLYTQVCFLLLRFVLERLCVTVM
Conditions: protein: recombinant; tags: N-terminal GST; dsDNA, one strand shown. The gist of the method: as §1

Another assay deals with T4, ETV2 (Homo sapiens, UniProt O00321 1-342).
T4 sequence: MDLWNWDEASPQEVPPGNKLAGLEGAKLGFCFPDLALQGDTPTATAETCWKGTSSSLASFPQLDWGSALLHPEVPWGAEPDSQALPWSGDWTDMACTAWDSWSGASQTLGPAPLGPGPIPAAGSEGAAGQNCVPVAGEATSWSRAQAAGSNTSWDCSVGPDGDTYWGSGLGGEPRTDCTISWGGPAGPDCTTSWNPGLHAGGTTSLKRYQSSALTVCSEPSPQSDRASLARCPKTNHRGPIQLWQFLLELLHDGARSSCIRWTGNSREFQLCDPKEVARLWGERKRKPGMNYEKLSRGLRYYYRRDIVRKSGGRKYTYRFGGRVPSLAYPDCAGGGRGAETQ
Conditions: protein: recombinant; tags: N-terminal GST; dsDNA, one strand shown. The gist of the method:
as §1

For another assay, the target named is T5, ELF3 (Homo sapiens, UniProt P78545 1-371).
T5 sequence: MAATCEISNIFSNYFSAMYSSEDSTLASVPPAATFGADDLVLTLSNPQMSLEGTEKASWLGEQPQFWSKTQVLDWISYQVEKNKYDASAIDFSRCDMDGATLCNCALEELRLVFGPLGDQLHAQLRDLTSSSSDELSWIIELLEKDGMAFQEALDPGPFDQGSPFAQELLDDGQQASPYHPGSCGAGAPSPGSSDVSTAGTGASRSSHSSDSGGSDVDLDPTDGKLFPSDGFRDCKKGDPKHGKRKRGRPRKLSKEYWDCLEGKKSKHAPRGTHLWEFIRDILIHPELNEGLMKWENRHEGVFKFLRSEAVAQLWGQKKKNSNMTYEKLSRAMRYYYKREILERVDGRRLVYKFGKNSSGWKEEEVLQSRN
The settings on record: protein: recombinant; tags: N-terminal GST; dsDNA, one strand shown. The method, boiled down: as §1

Another assay concerns the target CRX (Homo sapiens, UniProt O43186 1-299). Conditions: protein: recombinant; tags: N-terminal GST; dsDNA, one strand shown. The gist of the method:
as §1

For another assay, the target named is ETV1 (Homo sapiens, UniProt P50549 1-477). The settings on record: protein: recombinant; tags: N-terminal GST; dsDNA, one strand shown. The method, boiled down:
as §1

Another assay concerns the target T6, ERF (Homo sapiens, UniProt P50548 1-548).
T6 sequence: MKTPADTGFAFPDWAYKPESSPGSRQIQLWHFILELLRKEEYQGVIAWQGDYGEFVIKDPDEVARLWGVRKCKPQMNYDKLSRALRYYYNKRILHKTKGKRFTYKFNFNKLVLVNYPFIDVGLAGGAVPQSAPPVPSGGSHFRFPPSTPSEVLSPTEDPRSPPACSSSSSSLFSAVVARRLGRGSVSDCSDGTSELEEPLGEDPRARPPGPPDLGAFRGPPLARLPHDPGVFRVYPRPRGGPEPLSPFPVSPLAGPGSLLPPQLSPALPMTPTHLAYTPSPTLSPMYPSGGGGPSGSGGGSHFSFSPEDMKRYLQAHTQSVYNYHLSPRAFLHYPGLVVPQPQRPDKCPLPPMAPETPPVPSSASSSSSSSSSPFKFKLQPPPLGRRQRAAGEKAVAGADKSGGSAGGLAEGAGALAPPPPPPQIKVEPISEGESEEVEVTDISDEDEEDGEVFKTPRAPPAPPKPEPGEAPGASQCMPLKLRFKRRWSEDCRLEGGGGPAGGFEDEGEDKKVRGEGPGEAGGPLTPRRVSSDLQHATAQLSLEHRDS
The settings on record: protein: recombinant; tags: N-terminal GST; dsDNA, one strand shown. The method, boiled down: as §1

In a further assay the target is T7, ETV3L (Homo sapiens, UniProt Q6ZN32 1-361).
T7 sequence: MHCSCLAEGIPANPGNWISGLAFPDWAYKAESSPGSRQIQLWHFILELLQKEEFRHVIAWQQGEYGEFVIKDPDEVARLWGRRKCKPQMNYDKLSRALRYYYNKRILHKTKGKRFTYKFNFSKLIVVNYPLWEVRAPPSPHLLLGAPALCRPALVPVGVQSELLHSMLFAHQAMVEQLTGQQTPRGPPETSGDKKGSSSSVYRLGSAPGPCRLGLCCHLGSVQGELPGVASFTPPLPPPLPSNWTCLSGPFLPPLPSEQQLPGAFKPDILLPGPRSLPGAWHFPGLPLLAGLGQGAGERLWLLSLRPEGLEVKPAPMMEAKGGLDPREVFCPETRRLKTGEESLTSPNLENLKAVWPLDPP
The settings on record: protein: recombinant; tags: N-terminal GST; dsDNA, one strand shown. The gist of the method:
as §1

For a further assay, the target named is T8, ETS2 (Homo sapiens, UniProt P15036 1-469).
T8 sequence: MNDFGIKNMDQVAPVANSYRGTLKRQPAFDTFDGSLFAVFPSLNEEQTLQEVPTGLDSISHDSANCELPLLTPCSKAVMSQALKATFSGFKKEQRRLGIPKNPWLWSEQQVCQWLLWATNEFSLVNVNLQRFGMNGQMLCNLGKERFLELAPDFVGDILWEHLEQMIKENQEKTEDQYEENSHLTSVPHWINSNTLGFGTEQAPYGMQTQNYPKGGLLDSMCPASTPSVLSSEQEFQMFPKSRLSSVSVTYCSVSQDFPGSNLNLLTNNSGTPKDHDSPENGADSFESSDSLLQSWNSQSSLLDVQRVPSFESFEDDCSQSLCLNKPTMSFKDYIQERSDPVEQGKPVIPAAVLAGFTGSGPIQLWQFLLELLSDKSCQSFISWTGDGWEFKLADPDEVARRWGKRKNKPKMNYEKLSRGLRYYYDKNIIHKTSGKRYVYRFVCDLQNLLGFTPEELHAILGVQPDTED
Conditions: protein: recombinant; tags: N-terminal GST; dsDNA, one strand shown. The gist of the method: as §1

A further assay concerns the target T9, SPDEF (Homo sapiens, UniProt O95238 1-335).
T9 sequence: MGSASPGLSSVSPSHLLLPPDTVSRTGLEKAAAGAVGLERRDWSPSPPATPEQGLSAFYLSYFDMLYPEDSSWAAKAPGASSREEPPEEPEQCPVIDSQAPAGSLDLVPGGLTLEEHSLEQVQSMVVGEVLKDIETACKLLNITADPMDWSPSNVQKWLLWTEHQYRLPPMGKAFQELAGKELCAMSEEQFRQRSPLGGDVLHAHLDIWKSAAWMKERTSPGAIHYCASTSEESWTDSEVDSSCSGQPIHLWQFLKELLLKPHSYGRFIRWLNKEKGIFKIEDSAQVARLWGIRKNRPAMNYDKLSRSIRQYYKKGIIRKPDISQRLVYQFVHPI
Conditions: protein: recombinant; tags: N-terminal GST; dsDNA, one strand shown. The gist of the method: as §1

For a further assay, the target named is T10, ETV7 (Homo sapiens, UniProt Q9Y603 1-341).
T10 sequence: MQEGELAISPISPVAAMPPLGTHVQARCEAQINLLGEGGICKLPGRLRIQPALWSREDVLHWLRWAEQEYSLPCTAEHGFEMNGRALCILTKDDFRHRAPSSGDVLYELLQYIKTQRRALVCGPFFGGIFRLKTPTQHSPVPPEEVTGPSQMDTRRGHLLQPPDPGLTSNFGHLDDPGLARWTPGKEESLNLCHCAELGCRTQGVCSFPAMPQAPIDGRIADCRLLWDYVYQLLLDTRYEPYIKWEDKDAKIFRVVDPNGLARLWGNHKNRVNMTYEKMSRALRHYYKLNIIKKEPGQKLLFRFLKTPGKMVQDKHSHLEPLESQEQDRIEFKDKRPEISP
The settings on record: protein: recombinant; tags: N-terminal GST; dsDNA, one strand shown. The gist of the method:
as §1

Another assay has as its target T11, ELF5 (Homo sapiens, UniProt Q9UKW6-2 1-255).
T11 sequence: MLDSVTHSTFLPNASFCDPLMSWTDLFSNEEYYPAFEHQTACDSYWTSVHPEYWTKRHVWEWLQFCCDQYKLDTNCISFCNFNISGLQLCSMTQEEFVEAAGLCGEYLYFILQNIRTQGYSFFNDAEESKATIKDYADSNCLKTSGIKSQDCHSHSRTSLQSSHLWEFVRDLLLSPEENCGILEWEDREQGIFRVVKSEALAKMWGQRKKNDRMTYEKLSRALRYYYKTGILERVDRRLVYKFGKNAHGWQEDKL
Conditions: protein: recombinant; tags: N-terminal GST; dsDNA, one strand shown. The gist of the method: as §1

The next assay has as its target T12, ETV3 (Homo sapiens, UniProt P41162-2 1-143).
T12 sequence: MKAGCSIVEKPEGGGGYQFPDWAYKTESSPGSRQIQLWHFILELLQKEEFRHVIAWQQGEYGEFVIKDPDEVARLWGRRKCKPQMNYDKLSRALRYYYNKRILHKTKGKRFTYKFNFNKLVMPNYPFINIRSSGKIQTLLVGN
The settings on record: protein: recombinant; tags: N-terminal GST; dsDNA, one strand shown. The gist of the method:
as §1

The next assay addresses ETV6 (Homo sapiens, UniProt P41212 1-452). Conditions: protein: recombinant; tags: N-terminal GST; dsDNA, one strand shown. The gist of the method: as §1

CRX, sequence (O43186 whole entry): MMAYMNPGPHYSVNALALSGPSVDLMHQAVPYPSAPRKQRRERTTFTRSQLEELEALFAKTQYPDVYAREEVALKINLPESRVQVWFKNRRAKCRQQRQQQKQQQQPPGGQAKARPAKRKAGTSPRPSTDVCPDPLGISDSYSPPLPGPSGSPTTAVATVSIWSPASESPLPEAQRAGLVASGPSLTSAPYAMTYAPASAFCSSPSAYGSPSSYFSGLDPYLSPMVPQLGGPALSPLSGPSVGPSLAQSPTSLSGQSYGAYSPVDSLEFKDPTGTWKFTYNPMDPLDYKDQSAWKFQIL
ELF4, sequence (Q99607 whole entry): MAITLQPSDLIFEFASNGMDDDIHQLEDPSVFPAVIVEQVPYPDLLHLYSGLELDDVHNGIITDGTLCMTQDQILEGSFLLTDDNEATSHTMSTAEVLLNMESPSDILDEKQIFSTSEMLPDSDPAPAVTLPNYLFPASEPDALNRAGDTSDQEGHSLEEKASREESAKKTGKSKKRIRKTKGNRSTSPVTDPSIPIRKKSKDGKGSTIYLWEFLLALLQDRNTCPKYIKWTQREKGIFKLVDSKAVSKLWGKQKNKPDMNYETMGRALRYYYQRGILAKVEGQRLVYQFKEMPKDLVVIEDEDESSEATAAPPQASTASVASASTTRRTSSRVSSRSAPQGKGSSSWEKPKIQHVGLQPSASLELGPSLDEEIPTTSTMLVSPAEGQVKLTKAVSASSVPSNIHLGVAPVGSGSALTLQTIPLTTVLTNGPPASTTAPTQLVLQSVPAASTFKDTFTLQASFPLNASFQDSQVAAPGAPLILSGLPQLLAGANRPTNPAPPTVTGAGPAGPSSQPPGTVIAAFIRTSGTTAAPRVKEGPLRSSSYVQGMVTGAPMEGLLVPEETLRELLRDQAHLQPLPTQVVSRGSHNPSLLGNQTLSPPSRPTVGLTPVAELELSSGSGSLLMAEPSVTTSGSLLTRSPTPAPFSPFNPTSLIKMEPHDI
ETV1, sequence (P50549 whole entry): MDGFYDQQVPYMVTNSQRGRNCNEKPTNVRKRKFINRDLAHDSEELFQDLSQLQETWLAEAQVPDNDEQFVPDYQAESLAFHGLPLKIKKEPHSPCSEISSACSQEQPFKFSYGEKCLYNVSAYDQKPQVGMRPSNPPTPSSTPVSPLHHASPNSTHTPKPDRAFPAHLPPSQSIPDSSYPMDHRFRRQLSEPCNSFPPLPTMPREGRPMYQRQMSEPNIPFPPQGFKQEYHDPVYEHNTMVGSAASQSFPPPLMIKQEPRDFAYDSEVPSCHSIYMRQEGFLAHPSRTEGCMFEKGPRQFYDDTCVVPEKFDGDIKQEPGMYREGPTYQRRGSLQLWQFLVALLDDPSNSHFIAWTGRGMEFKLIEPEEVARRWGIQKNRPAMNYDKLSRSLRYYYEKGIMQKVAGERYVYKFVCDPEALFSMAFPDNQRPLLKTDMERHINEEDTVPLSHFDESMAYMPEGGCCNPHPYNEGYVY
ETV5, sequence (P41161 whole entry): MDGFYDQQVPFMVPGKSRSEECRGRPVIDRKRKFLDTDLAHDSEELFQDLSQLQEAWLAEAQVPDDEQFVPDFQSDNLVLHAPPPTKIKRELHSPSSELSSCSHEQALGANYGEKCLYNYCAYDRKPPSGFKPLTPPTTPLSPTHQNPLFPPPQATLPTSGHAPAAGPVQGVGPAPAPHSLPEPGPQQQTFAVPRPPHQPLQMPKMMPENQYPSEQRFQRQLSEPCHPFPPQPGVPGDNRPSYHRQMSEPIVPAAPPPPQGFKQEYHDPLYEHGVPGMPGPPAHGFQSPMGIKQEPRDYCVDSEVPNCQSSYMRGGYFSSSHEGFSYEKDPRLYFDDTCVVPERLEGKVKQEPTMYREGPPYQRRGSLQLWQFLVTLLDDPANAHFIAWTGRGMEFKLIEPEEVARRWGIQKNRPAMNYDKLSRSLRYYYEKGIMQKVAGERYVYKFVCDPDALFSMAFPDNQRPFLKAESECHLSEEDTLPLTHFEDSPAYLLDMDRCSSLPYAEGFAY
ETV6, sequence (P41212 whole entry): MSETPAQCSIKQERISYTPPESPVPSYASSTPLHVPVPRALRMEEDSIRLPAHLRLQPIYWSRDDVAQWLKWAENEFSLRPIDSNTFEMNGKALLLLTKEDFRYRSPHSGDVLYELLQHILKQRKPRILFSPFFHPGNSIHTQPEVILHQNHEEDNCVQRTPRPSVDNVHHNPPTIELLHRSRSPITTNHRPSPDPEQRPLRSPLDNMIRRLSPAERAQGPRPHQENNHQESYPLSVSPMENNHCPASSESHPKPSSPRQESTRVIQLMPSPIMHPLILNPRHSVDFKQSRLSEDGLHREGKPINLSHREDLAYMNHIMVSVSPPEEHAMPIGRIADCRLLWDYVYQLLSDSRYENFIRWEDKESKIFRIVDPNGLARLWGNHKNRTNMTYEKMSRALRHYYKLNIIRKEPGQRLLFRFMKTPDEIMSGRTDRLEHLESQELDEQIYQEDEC
HSF1, sequence (Q00613 whole entry): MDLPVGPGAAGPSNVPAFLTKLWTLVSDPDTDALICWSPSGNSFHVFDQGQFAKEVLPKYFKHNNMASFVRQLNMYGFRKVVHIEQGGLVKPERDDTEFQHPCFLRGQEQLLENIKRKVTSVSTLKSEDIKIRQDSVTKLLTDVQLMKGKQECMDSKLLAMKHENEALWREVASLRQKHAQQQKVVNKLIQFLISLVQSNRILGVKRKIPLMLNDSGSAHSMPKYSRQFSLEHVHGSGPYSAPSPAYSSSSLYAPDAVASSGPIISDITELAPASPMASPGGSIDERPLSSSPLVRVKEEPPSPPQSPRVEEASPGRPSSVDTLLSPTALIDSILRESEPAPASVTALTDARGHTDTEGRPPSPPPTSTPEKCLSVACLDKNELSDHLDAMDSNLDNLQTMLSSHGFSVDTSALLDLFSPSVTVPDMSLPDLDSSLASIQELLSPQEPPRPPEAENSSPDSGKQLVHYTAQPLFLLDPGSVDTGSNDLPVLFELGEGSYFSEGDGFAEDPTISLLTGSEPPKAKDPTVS

Take TCACCA: the binding signal with FEV is 1.16 fold enrichment (6-mer frequency, TF over GST control); in the assay with ETV5 it was 1.12 fold enrichment (6-mer frequency, TF over GST control); with HSF1 it was 1.01 fold enrichment (6-mer frequency, TF over GST control); with SPIC, 1.19 fold enrichment (6-mer frequency, TF over GST control); in the assay with ELF4 it was 1.25 fold enrichment (6-mer frequency, TF over GST control); in the assay with ELK4 it was 1.21 fold enrichment (6-mer frequency, TF over GST control). In addition, the binding signal in the assay with ETV2 was 1.32 fold enrichment (6-mer frequency, TF over GST control); with ELF3 it was 1.39 fold enrichment (6-mer frequency, TF over GST control); in the assay with CRX, 1.04 fold enrichment (6-mer frequency, TF over GST control); with ETV1 it was 1.13 fold enrichment (6-mer frequency, TF over GST control); in the assay with ERF, 1.12 fold enrichment (6-mer frequency, TF over GST control); with ETV3L it was 1.16 fold enrichment (6-mer frequency, TF over GST control). The binding signal with ETS2 is 1.08 fold enrichment (6-mer frequency, TF over GST control); in the assay with SPDEF, 1.13 fold enrichment (6-mer frequency, TF over GST control); with ETV7, 1.04 fold enrichment (6-mer frequency, TF over GST control); in the assay with ELF5, 1.07 fold enrichment (6-mer frequency, TF over GST control); in the assay with ETV3, 1.19 fold enrichment (6-mer frequency, TF over GST control); with ETV6, 1.08 fold enrichment (6-mer frequency, TF over GST control).
